# Data: the supplement of paper PMC8728848
# The sample as a whole holds a higher share of the strongest signals than the screen did.
# What was measured:
# Assay in all cases: glycan array binding signal (z-score within array); higher = stronger binding
# Details in all cases: glycan notation: IUPAC condensed, linker removed
# [1] = biological target: Man(a1-2)Man(a1-3)[Man(a1-2)Man(a1-6)]Man
# Summary of the method: (§1)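 Arrays were curated from the Consortium for Functional Glycomics database, 3228 in total, and kept only where the protein sequence was available. Binding is expressed as a within-array Z-score. This score was averaged across arrays of the same protein sequence at different concentrations or buffers and across linkers, and negative values can be read as non-binding.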
# [2] = biological target: Man(a1-2)Man(a1-3)[Man(a1-2)Man(a1-6)]Man(a1-6)[Man(a1-2)Man(a1-2)Man(a1-3)]Man
# Summary of the method: as §1
# [3] = biological target: Man(a1-2)Man(a1-6)[Man(a1-3)]Man(a1-6)[Man(a1-2)Man(a1-2)Man(a1-3)]Man(b1-4)GlcNAc(b1-4)GlcNAc
# Summary of the method: as §1
# [4] = biological target: Man(a1-3)[Man(a1-6)]Man(a1-6)[Man(a1-3)]Man
# Summary of the method: as §1
# [5] = biological target: Neu5Ac(a2-3)Gal(b1-3)GalNAc(b1-3)Gal(a1-4)Gal(b1-4)Glc
# Summary of the method: as §1
# [6] = biological target: Neu5Ac(a2-3)Gal(b1-3)GlcNAc(b1-3)Gal(b1-3)GlcNAc
# Summary of the method: as §1
# [7] = biological target: Neu5Ac(a2-3)Gal(b1-3)GlcNAc6S
# Summary of the method: as §1
# [8] = biological target: Neu5Ac(a2-3)Gal(b1-3)[Fuc(a1-4)]GlcNAc
# Summary of the method: as §1
# [9] = biological target: Neu5Ac(a2-3)Gal(b1-3)[Fuc(a1-4)]GlcNAc(b1-3)Gal(b1-3)[Fuc(a1-4)]GlcNAc
# Summary of the method: as §1
# [10] = biological target: Neu5Ac(a2-3)Gal(b1-4)GlcNAc(b1-2)Man(a1-3)[Neu5Ac(a2-3)Gal(b1-4)GlcNAc(b1-2)Man(a1-6)]Man(b1-4)GlcNAc(b1-4)[Fuc(a1-6)]GlcNAc
# Summary of the method: as §1
# [11] = biological target: Neu5Ac(a2-3)Gal(b1-4)GlcNAc(b1-2)[Neu5Ac(a2-3)Gal(b1-4)GlcNAc(b1-6)]Man(a1-6)[Neu5Ac(a2-3)Gal(b1-4)GlcNAc(b1-2)Man(a1-3)][GlcNAc(b1-4)]Man(b1-4)GlcNAc(b1-4)GlcNAc
# Summary of the method: as §1
# [12] = biological target: Neu5Ac(a2-3)Gal(b1-4)GlcNAc(b1-3)Gal(b1-4)GlcNAc(b1-6)[Gal(b1-3)]GalNAc
# Summary of the method: as §1
# [13] = biological target: Neu5Ac(a2-3)Gal(b1-4)GlcNAc(b1-6)GalNAc
# Summary of the method: as §1
# [14] = biological target: Neu5Ac(a2-3)Gal(b1-4)[Fuc(a1-3)]GlcNAc6S
# Summary of the method: as §1
# [15] = biological target: Neu5Ac(a2-3)[GalNAc(b1-4)]Gal(b1-4)Glc
# Summary of the method: as §1
# [16] = biological target: Neu5Ac(a2-3)[GalNAc(b1-4)]Gal(b1-4)GlcNAc(b1-3)GalNAc
# Summary of the method: as §1
# [17] = biological target: Neu5Ac(a2-6)Gal(b1-4)GlcNAc(b1-2)Man(a1-3)[Neu5Ac(a2-6)Gal(b1-4)GlcNAc(b1-2)Man(a1-6)]Man(b1-4)GlcNAc(b1-4)[Fuc(a1-6)]GlcNAc
# Summary of the method: as §1
# [18] = biological target: Neu5Ac(a2-6)Gal(b1-4)GlcNAc(b1-3)Gal(b1-4)GlcNAc(b1-3)[Neu5Ac(a2-6)Gal(b1-4)GlcNAc(b1-3)Gal(b1-4)GlcNAc(b1-6)]GalNAc
# Summary of the method: as §1
# [19] = biological target: Neu5Ac(a2-6)Gal(b1-4)GlcNAc(b1-3)Gal(b1-4)[Fuc(a1-3)]GlcNAc(b1-3)Gal(b1-4)[Fuc(a1-3)]GlcNAc
# Summary of the method: as §1
# [20] = biological target: Neu5Ac(a2-6)Gal(b1-4)GlcNAc(b1-6)[Gal(b1-3)]GalNAc
# Summary of the method: as §1
# [21] = biological target: Neu5Ac(a2-6)Gal(b1-4)GlcNAc6S
# Summary of the method: as §1
# [22] = biological target: Neu5Ac(a2-6)GalNAc(b1-4)GlcNAc6S
# Summary of the method: as §1
# [23] = biological target: Neu5Ac(a2-8)Neu5Ac
# Summary of the method: as §1
# [24] = biological target: Neu5Ac(a2-8)Neu5Ac(a2-8)Neu5Ac
# Summary of the method: as §1
# [25] = biological target: Neu5Ac(a2-8)Neu5Ac(a2-8)Neu5Ac(a2-3)[GalNAc(b1-4)]Gal(b1-4)Glc
# Summary of the method: as §1
# [26] = biological target: Neu5Gc(a2-3)Gal(b1-3)[Fuc(a1-4)]GlcNAc
# Summary of the method: as §1
# [27] = biological target: Neu5Gc(a2-3)Gal(b1-4)GlcNAc
# Summary of the method: as §1
# [28] = biological target: Neu5Gc(a2-8)Neu5Ac(a2-3)Gal(b1-4)GlcNAc
# Summary of the method: as §1
binder,measurement,setting,value
Pwp2 (Candida glabrata) (protein) MGSSHHHHHHSSGLVPRGSHMASKNPVELNNVCTFPNDYGRIPGFTVLVGRLGLLISASDYKELLRYPGAFLIATQDTMTTSPNFELTGFPFFTGLYGLTVFPLDLLVELRGYFVPPNSGQYTFTLSDSDDAAIIFLGNPSAFPCGDLQNWPKPSEEDITVTDHLFPSRTLYLIEGVAYPMRIAYYNGIGAGRLNAAFIDPSGTRHTNWEGYIWQYDPCSTCTYS,glycan array binding signal (z-score),[1],-0.477
same,glycan array binding signal (z-score),[2],-0.722
same,glycan array binding signal (z-score),[3],-0.467
same,glycan array binding signal (z-score),[4],5.45
same,glycan array binding signal (z-score),[5],-0.307
same,glycan array binding signal (z-score),[6],-0.269
same,glycan array binding signal (z-score),[7],-0.456
same,glycan array binding signal (z-score),[8],0.549
same,glycan array binding signal (z-score),[9],4
same,glycan array binding signal (z-score),[10],0.96
same,glycan array binding signal (z-score),[11],4.22
same,glycan array binding signal (z-score),[12],1.44
same,glycan array binding signal (z-score),[13],4.01
same,glycan array binding signal (z-score),[14],0.309
same,glycan array binding signal (z-score),[15],0.443
same,glycan array binding signal (z-score),[16],0.085
same,glycan array binding signal (z-score),[17],1.79
same,glycan array binding signal (z-score),[18],-0.059
same,glycan array binding signal (z-score),[19],-0.077
same,glycan array binding signal (z-score),[20],3.56
same,glycan array binding signal (z-score),[21],-0.426
same,glycan array binding signal (z-score),[22],4.86
same,glycan array binding signal (z-score),[23],-0.04
same,glycan array binding signal (z-score),[24],-0.203
same,glycan array binding signal (z-score),[25],0.537
same,glycan array binding signal (z-score),[26],-0.072
same,glycan array binding signal (z-score),[27],0.982
same,glycan array binding signal (z-score),[28],-0.437
